Only some compounds are listed: those with a hit (about 2.4% of all), similar ones and a draw of the others.
D2 PAM-1: positively modulates the human D2 dopamine receptor allosterically | P14416 | HEK293 T-REx D2, calcium flux, EC20 dopamine potentiation | potentiation, % at 10 µM | 0.34% of 340,000 active | AID 485347;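 active = potentiation over 3 SD above the plate norm, cut at about 30% in these data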; note: 0% is about no effect
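Tetracycline-induced HEK293 T-REx cells force-coupled to calcium signalling expressed D2; compounds were pin-added after a 10 s baseline, read kinetically 180 s, then an EC20 dopamine challenge followed with a further 180 s calcium read.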
D2 PAM-2: potentiates the human D2 dopamine receptor allosterically | DiscoveRx D2 beta-arrestin cells, luminescence, 90 min; 100% = 57 uM dopamine signal | P14416 | 0.23% of 360,000 active | potentiation, % (no concentration beside the values); in the data active = potentiation above about 50%
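PathHunter beta-arrestin assay in DiscoveRx D2 cells. Compounds were added with an EC20 of dopamine (50 nM final) for 90 min at 37 deg C. Luminescence was read 1 h after detection reagent, with 57 uM dopamine as the EC100 control.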
D2 ag-1: activates the human D2 dopamine receptor | P14416 | DiscoveRx PathHunter D2 beta-arrestin, luminescence, 90 min; 100% = 57 uM dopamine signal | activation, % (no concentration beside the values) | 0.084% of 360,000 active; in the data active = activation above about 40%
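Agonist mode: compounds alone added to overnight-plated D2 PathHunter cells for 90 min at 37 C, with 57 uM final dopamine (EC100) defining full response. Beta-arrestin recruitment detected by chemiluminescent reagent, read after 1 h at ambient temperature.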
B2AR arrestin: agonists driving beta-arrestin recruitment to human beta2-adrenergic receptor; AID 492947; Potency, µM (top dose mostly 46.1 µM), without a hit: at the highest dose activation, hits mostly activators; beta-arrestin recruitment to beta2AR, cell-based reporter; 0.02% of 330,000 active; P07550; active = well fitted activation curve with a large enough effect;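 note: potency is the fitted concentration of half-maximal effect; 0% = DMSO controls and full agonism = EC100 isoproterenol or metaproterenol; nearly all actives have a fitted effect of over 65% in size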
Target sequence (P07550 whole entry, looked up): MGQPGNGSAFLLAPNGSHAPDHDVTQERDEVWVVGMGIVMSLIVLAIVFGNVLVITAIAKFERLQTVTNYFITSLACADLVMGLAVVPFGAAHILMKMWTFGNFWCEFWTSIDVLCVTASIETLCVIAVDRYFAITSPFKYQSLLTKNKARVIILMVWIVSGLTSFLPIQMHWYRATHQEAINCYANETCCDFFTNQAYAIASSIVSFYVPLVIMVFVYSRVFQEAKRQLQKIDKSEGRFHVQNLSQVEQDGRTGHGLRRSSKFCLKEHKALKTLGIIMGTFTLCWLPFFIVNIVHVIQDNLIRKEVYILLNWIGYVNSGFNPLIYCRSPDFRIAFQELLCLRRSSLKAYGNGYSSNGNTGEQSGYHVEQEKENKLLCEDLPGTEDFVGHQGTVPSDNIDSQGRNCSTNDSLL
D2 ag-2: agonists of human D2 dopamine receptor; P14416; HEK293 T-REx D2 cells, calcium flux agonist mode; activation, % at 2 µM; 0.53% of 340,000 active;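 active = activation over 3 SD above normal in the single-dose calcium agonist read, cut at about 30% in these data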; note: 0% is about no effect
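Tetracycline-induced HEK293 T-REx cells with force-coupled D2 receptor, plated overnight at 30 C, loaded with no-wash calcium dye. After a 10 s baseline, compound was pin-added and calcium flux read kinetically for 180 s; calcium rises flagged agonists.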
D2 antag: D2 dopamine receptor (human) antagonism | P14416 | HEK293 TREx D2 cells, calcium flux, dopamine EC80 | inhibition, % at 10 µM | 2% of 340,000 active; in the data active = inhibition above about 30%; inactive = below that, where a call was filed; note: 0% is about no effect
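Antagonism is scored as inhibition of an EC80 dopamine-evoked calcium signal in a force-coupled, tetracycline-inducible HEK293 T-REx D2 line, with compound present 180 s before agonist.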
Starred values were filed as active, the others as inactive; ? = inconclusive; · = no result shown; ! = repeats disagree.

SMILES	D2 PAM-1	D2 PAM-2	D2 ag-1	B2AR arrestin	D2 ag-2	D2 antag
Cc1nc(-c2cccc(S(=O)(=O)N3CC(C)OC(C)C3)c2)cs1 (stereo not drawn)	-11.8	-8.1	-2.4	-0.2%	0.6	-4.3
COc1ccccc1NC(=S)N1CCN(c2cccc(C)c2C)CC1	-7.2	-2.5	1.5	0.1%	0.3	-1.1
CCCC1CCc2c(sc(NC(=O)OCC)c2C#N)C1 (stereo not drawn)	34.0*	-0.9	-1.5	-0.3%	-0.5	·
CC(C)OC(=O)CSc1nnc2c3ccccc3n(C)c2n1	6.7	-0.8	-2.9	-0.3%	-1.5	37.2*
Oc1ccc(NCc2ccccc2OCc2ccccc2)cc1	-13.7	96.8*	?	7.31µM*	-0.1	-2.0
Cc1c(C(=O)NC(C)C)c(-c2ccccc2)nn1-c1ccccc1	7.7	-4.6	-4.4	-1.7%	1.9	5.5
COc1ccc(OCCCC(=O)NCC(C)C)cc1	-0.7	-8.2	-2.9	0.2%	0.5	30.6*
Cc1cc(=O)[nH]c(-n2nc(C)cc2C)n1	-3.0	0.4	-0.8	-0.7%	0.8	43.8*
O=C(O)/C=C/C(=O)NCc1ccccc1	-8.7	19.2	-1.3	0.2%	-0.8	-11.6
COc1cc(=O)[nH]c(SC(C)C(=O)Nc2ccc3ccccc3c2)n1 (stereo not drawn)	37.1*	0.1	-0.7	-1.2%	·	·
CC(C)(C)CC(=O)NC1CC(=O)N(c2ccc3c(c2)OCCO3)C1 (stereo not drawn)	13.3	·	·	·	·	·
CC1CCCN(CCOCCOc2ccc(Br)cc2Cl)C1 (stereo not drawn)	-27.4	-41.5	0.3	-0.8%	0.7	51.6*
c1ccc(CNc2nc(NCC3CC3)nc3cc(-c4ccccc4)sc23)cc1	·	-20.4	-1.9	·	·	·
Fc1ccc(N/N=C2/CC(c3ccccc3)Oc3ccccc32)c(F)c1 (stereo not drawn)	-3.7	82.0*	14.4	3.0%	-0.3	2.7
COc1ccccc1OCCC(=O)OCC(=O)Nc1cccc(Br)c1	-19.6	-0.6	-2.3	-0.2%	0.4	17.7
COc1ccccc1N1C(=S)N=C(Nc2c(C)cccc2C)C12CCCC2	7.7	3.0	-1.6	0.0%	0.2	-5.0
O=C(Nc1ccccc1)c1nc[nH]c1C(=O)NCCNC(=O)c1[nH]cnc1C(=O)Nc1ccccc1	·	61.0*	?	-0.2%	·	·
COc1ccc(/C=N/S(=O)(=O)CCc2ccccc2)c(OC)c1	-3.6	-11.1	-0.3	-0.2%	-0.5	0.6
COc1ccccc1-[n+]1c(C)cc(/C=C2\Sc3ccccc3N2C)cc1C	15.5	-36.4	-7.7	14.5%	88.7*	-15.6
COc1ccccc1/C=C/C(=O)NCC(=O)N/N=C/c1ccccc1	-21.6	-10.4	-3.7	0.0%	-0.3	11.2
Cc1ccc(NC(=O)C2CCN(S(=O)(=O)c3ccc4[nH]c(=O)ccc4c3)CC2)c(C)c1	·	-1.1	-2.4	0.1%	·	·
CN1CCN(CCOCCOc2ccc(Br)cc2Cl)CC1	-34.4	-5.8	-4.1	0.4%	-2.4	30.7*
Cc1ccccc1NC(=O)Cc1nc(COC(=O)CCc2ccccc2)cs1	3.9	-0.4	-2.1	0.1%	-0.7	15.1
O=C(N/N=C/c1ccc(N2CCCCC2)o1)C(O)(c1ccccc1)c1ccccc1	6.0	·	·	3.0%	0.8	0.6
CC1CCN(CC(=O)N2CCc3ccccc32)CC1	-21.8	-10.7	1.8	-1.0%	0.3	53.6*
SMILES	D2 PAM-1	D2 PAM-2	D2 ag-1	B2AR arrestin	D2 ag-2	D2 antag
COC(=O)C(C(C)=O)C1=C/C(=N\S(=O)(=O)c2ccc(C)cc2)c2ccccc2C1=O (stereo not drawn)	-4.3	50.1*	8.3	0.6%	0.7	-3.6
CCOC(=O)c1sc2nc(C)nc(SCC(=O)NC3CCS(=O)(=O)C3)c2c1C (stereo not drawn)	41.8*	-8.1	3.0	-0.3%	-1.0	-17.2
c1ccc(CCNc2nc(-c3ccccn3)nc3ccccc23)cc1	-20.0	-19.0	-4.7	0.0%	-1.7	-11.6
Nc1ccc(O)cc1C(=O)OCC(=O)c1ccc(C2CCCCC2)cc1	-3.7	76.8*	12.8	0.2%	0.4	-6.6
O=S(=O)(CCc1nnc(-c2ccc(Br)cc2)o1)c1ccc(Cl)cc1	·	-6.6	-1.1	-0.8%	·	·
COc1ccc(NC(=O)CSCC(=O)N(C)Cc2ccc3c(c2)OCCO3)cc1	-9.6	11.2	1.9	0.0%	-0.4	35.1*
O=C(C[n+]1ccc2ccccc2c1)Nc1cc(C(F)(F)F)ccc1Cl	-21.3	-33.5	-1.3	-1.4%	0.7	53.7*
C=CCSc1ncc(CO)n1Cc1ccccc1	1.6	-9.5	-4.5	-0.2%	0.5	36.5*
CC1CC1C(=O)OCC(=O)Nc1ncc(Cl)cc1Cl (stereo not drawn)	-0.2	0.1	-1.7	-0.1%	-0.1	6.7
COC(=O)C(Cc1ccccc1)NC(=O)CNC(=O)c1ccc(Br)o1 (stereo not drawn)	6.1	2.0	-3.0	-0.2%	0.1	-8.6
c1ccc(CN2CCN(c3nc(-c4ccccc4)nc(-n4ccnc4)n3)CC2)cc1	7.7	-32.6	-3.9	0.3%	0.0	3.7
CCN1CCN(CCOc2cccc(Cl)c2Cl)CC1	7.0	-5.1	1.2	-1.6%	-2.8	-11.8
CNC(=S)N/N=C1\CC(c2ccccc2)Oc2ccccc21 (stereo not drawn)	-3.9	-6.2	-5.1	?	-2.0	-12.6
COc1cc(/C=C2\SC(=Nc3ccccc3)NC2=O)cc(Cl)c1O	-9.7	-15.1	-1.9	-0.1%	74.4*	38.5*
O=C1NC2(CCOc3ccccc32)C(=O)N1CC(=O)N(Cc1ccccc1)C1CCS(=O)(=O)C1 (stereo not drawn)	23.7	5.3	-1.6	-0.3%	-0.5	40.4*
CCN(Cc1nc2ccccc2c(=O)[nH]1)C(=O)c1cccc(S(=O)(=O)N2CCc3ccccc32)c1	0.1	-1.3	0.6	-1.6%	-0.3	47.4*
CCN1CCN(C2=C(NS(=O)(=O)c3ccc(C)cc3)C(=O)c3ccccc3C2=O)CC1	-1.1	-24.1	2.7	0.0%	-0.1	39.3*
N/C(Cc1ccc([N+](=O)[O-])cc1)=N\OC(=O)c1ccccc1F	9.6	153.1*	?	-0.4%	0.8	-9.3
COc1ccc(CCNC(=O)CSc2ccccc2)cc1OC	8.0	2.4	-0.8	-0.9%	0.7	-13.0
CCc1ccc(NC(=O)C(=O)NCCN2CCN(C(=O)c3ccc(OC)cc3)CC2)cc1	·	-16.8	-2.8	·	·	·
O=C(CSc1ccccn1)Nc1cccc2ccccc12	33.9*	11.4	1.2	-0.3%	-0.5	14.4
CCN1CCN(C(=O)C2CCN(S(=O)(=O)c3ccc4c(c3)NC(=O)C(C)S4)CC2)CC1 (stereo not drawn)	7.6	-4.3	1.6	-1.3%	-0.6	-7.0
Cc1cc(C)c(OCCNCc2ccccc2)c(C)c1	-6.0	-28.1	-2.9	0.5%	0.5	-7.4

Source: PubChem BioAssay (National Center for Advancing Translational Sciences (NCATS))
